# Laboratory results as given in PubChem BioAssay (NCI).
# “And” between values parts separate entries of the source, which are not always exact repeats. Equal values may be shown once. The panel holds about 83,000 compounds, 20% with a hit somewhere; the sample as a whole holds those more often.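 Values shown are percent growth following 48 h exposure of cells in 96-well plates to a single concentration of compound; below 10 was considered active.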 Values without a mark were called inactive. The source made the active and inactive calls.
# Tested on: U251 CNS
# Test: NCI-60 one-dose screen, 48 h (100 = growth as untreated, 0 = no growth, -100 = all killed)
# Conditions: 10 µM unless noted
# Procedure: Growth inhibition of the U251 human tumor cell line is measured as a screen for anti-cancer activity. Cells are grown in 96 well plates and exposed to the test compound for 48 hours. Compounds are tested at a single concentration, which is 10^-5 M for most compounds. The reported endpoint is percent growth (GI% or GIPRCNT), where numbers from 0 - 100% represent growth inhibition, and numbers from -100% - 0 represent cell death. For example, a value of 40 represents 60% growth inhibition. A value of 0 means no net growth occurred over the course of the experiment. A value of -40 indicates 40% of cells at the beginning of the experiment died by the end of the experiment. A value of -100 means all cells are dead at the end of the experiment.
# NCI-60 Human Tumor Cell Lines Screen was performed using the standard one-dose NCI protocol, which is described in more detail at https://dtp.cancer.gov/discovery_development/nci-60/default.htm.
# Compounds with GIPRCNT values below 10 were considered active. Activity score was based on GIPRCNT using the following formula: […]
# Score is 0 for GIPRCNT values of 100 or above, 50 for GIPRCNT values of 0, and 100 for GIPRCNT values of -100.
row,SMILES,growth
1,CCC(CCCN(CC)CCc1ccccc1)OC(=O)c1cc(OC)c(OC)c(OC)c1 (stereo not given),90.8%
2,COC(=O)c1nc(=S)[nH]c(C(=O)OC)c1C(=O)c1ccc2ccccc2c1,97.6%
3,O=C1c2ccccc2C(=O)N1c1ccccc1,93.1%
4,CCC(=O)Sc1ccccc1C(=O)Nc1ccc(Cl)cc1,36.5%
5,C[n+]1c(/C=C/c2ccc([N+](=O)[O-])cc2)ccc2ccccc21,99.6%
6,CN1c2ccccc2C(C)(C)C12C=Cc1cc(O)ccc1O2 (stereo not given),52.9%
7,O=Nc1ccccc1N=O,78.3%
8,O=C(O)C1C2CC3C(OC(=O)C31)C2Br (stereo not given),92.3% and 91.1%
9,O=C(Nc1ccccc1)c1cc(Cl)ccc1O,59.1%
10,O=C(/C=C\c1cc(Br)ccc1O)/C=C/c1cc(Br)ccc1O,-82.6% (active)
11,C1=C(c2ccccc2)C(c2ccc(OCCN3CCCCC3)cc2)Oc2ccccc21 (stereo not given),38.2%
12,COc1ccc2nc3cc(Cl)ccc3c(NCCNc3c4ccc(Cl)cc4nc4ccc(OC)cc34)c2c1,-84% (active)
13,Oc1ccc(/C=N/NC(=S)Nc2ccccc2)nc1,14.7%
14,CC(C)(C)CC(C)(C)c1ccc(OCCSC(=N)N)cc1,12.3%
15,CC(C)(C)c1ccc(O)c(C2CCCCC2)c1,101%
16,COc1cc(NS(C)(=O)=O)ccc1Nc1c2ccccc2nc2ccccc12,18.7% [2.5 µM]
17,c1ccc2c(c1)Nc1cc3ccccc3cc1N2,43%
18,CN(C)c1ccc(/C=N/N=C(\C#N)[S][Sn]([Cl])([c]2ccccc2)[c]2ccccc2)cc1,57.3%
19,N#CSCc1ccc(CSC#N)c(Cl)c1,85.8%
20,C[N+](C)=c1ccc2nc3c(cc(NCCCNc4cc5oc6cc(=[N+](C)C)ccc-6nc5c5ccccc45)c4ccccc43)oc-2c1,-20.1% (active)

row,SMILES,growth
1,CNC(=O)N/N=C/c1ccc([N+](=O)[O-])o1,96.9%
2,CC1OC(OC2C(OC3CCC4(C)C(CCC5(C)C4CC=C4C6CC(C)(C)CCC6(CO)C(O)CC45C)C3(C)C)OC(C(=O)O)C(OC3OC(COC4OC(CO)C(O)C(O)C4O)C(O)C(O)C3O)C2O)C(O)C(O)C1O (stereo not given),-80.4% (active)
3,CN(C)CCOc1ccc2c(c1)C(=O)/C(=C\c1ncc([N+](=O)[O-])n1C)C2,-14.4% (active)
4,CC1SC(=S)N(c2ccc(Cl)cc2)C1=O (stereo not given),95.4% and 93.6%
5,CCOC(=O)/C(=C\c1ccc(-c2ccccc2)cc1)C(C)=O,103%
6,CN(C)c1ccc(N=Nc2cccc3ccccc23)cc1,88.6%
7,CCCCCCC(C)c1ccccc1O (stereo not given) (tested in a mixture with another compound),104%
8,O=C(Nc1ccccc1)Oc1c(Cl)c(Cl)c(Cl)c(Cl)c1Cl,99% and 100%
9,CC(=O)ON=C1C=CC(=C(C#N)c2ccccc2)C=C1,22.9%
10,CCC1OC(OC)C=CC1=O (stereo not given),113%
11,OC(CNc1ccnc2cc(Cl)ccc12)CNc1ccnc2cc(Cl)ccc12,3.22% (active)
12,O=C(/C=C/c1cccc(Cl)c1)c1ccccc1,75.9% and 45%
13,COc1ccc(-c2cscc2N)cc1,38.5% [100 µM]
14,O=C1OCc2cccc3cccc1c23,106%
15,Cc1ccc2nc(-[n+]3cc4ccccc4cc3C)ccc2c1,22.6%
16,CCOc1ccc(-c2nc3ccc(-c4nc5ccc(N6CCN(C)CC6)cc5[nH]4)cc3[nH]2)cc1,-98.1% (active)
17,C/C=C1\SC(=S)NC1=O,96.2%
18,CC1=CC(O)C2CC1C2(C)C (stereo not given),100% and 110%
19,CN(C)C(=O)c1ccc(SC(=S)NCc2ccccc2)cc1,16.7% [100 µM]
20,Cc1ccc(NS(=O)(=O)c2ccc(C)cc2)cc1,96.9% and 86.6%
